Measured values taken from PubChem BioAssay (NCATS).
Where “and” joins values, the source holds several entries; their conditions need not be identical. Equal values may be shown once. Records with an inconclusive call do not appear. Calls of active or inactive are those of the source. Unless noted, calls follow the shape of the dose curve; as a rule, active = well fitted curve in the direction sought with a large enough effect; inconclusive = small, poorly fitted or top-dose-only effect, or another doubt; inactive = no such curve, though single readings can be large; an effect the other way counts as inactive or inconclusive.

Tests used:
[1] = biological target: Cytochrome P450 3A4 (Homo sapiens) (UniProt P08684); experiment: qHTS Assay for Inhibitors and Substrates of Cytochrome P450 3A4 (AID 884); also: nearly all actives have a fitted effect of over 50% in size; also: potency is read from the fitted curve at half-maximal effect
How it was run: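 20 nM human CYP3A4 with 25 uM Luciferin-PPXE (at KM) in 200 mM KPO4, preincubated 10 min with compound; NADPH regeneration started a 60 min RT reaction. Luciferin detected by luminescence, normalized to 57 uM ketoconazole as full inhibition.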

[2] = test system: HIV-1 nucleocapsid protein NCp7 (binding to TG oligonucleotide); experiment: HIV Nucleocapsid (AID 346; call rule not given here;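 also: potency is read from the fitted curve at half-maximal effect; potency is for inhibitors that block NC binding and lower polarization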); details: HIV-1 NC / fluorescein-TGTGTGTG probe, fluorescence polarization
How it was run: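 Reagents dispensed (10 nM TG4xF, 100 nM HIV-1 NC), plates spun, compounds pin-transferred, then incubated 1 hr at room temperature before FP imaging. Buffer: Hepes pH 7.5, 250mM NaCl, 1uM ZnCl2, 100 uM TCEP, 5 mM 2-mercaptoethanol.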

[3] = biological target: Cytochrome P450 2C19 (Homo sapiens) (UniProt P33261); experiment: qHTS Assay for Inhibitors and Substrates of Cytochrome P450 2C19 (AID 899); also: nearly all actives have a fitted effect of over 60% in size; also: potency is read from the fitted curve at half-maximal effect
How it was run: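 Human CYP2C19 (5nM) with Luciferin-H EGE at 10uM (its KM) in 50mM KPO4 was preincubated with compound for 10 min at 37C. NADPH regeneration started a 60 min 37C reaction. Luciferin was read by luminescence, normalized to 57uM ketoconazole.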

AS120 = experiment: qHTS profiling for inhibitors of Plasmodium falciparum proliferation (AID 504749); also: nearly all actives have a fitted effect of over 60% in size; details: P. falciparum in erythrocytes, SYBR Green DNA, 72 h; series mostly up to 28.7 µM
How it was run: (§1)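 P. falciparum-infected erythrocytes (0.3% parasitemia, 2.5% hematocrit final) were exposed to compounds for 72 h at 37 C in 5% CO2, then lysed with SYBR Green buffer overnight at room temperature; parasite DNA fluorescence was normalized to artemisinin and DMSO controls.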

CP215 = experiment: as above; details: P. falciparum in erythrocytes, SYBR Green DNA, 72 h; series mostly up to 28.7 µM
How it was run: as §1

CP247 = experiment: as above; details: P. falciparum in erythrocytes, SYBR Green DNA, 72 h; series mostly up to 28.7 µM
How it was run: as §1

CP260 = experiment: as above; details: P. falciparum in erythrocytes, SYBR Green DNA, 72 h; series mostly up to 28.7 µM
How it was run: as §1

CP265 = experiment: as above; details: P. falciparum in erythrocytes, SYBR Green DNA, 72 h; series mostly up to 12.8 µM
How it was run: as §1

CP335 = experiment: as above; details: P. falciparum in erythrocytes, SYBR Green DNA, 72 h; series mostly up to 12.8 µM
How it was run: as §1

DIV14 = experiment: as above; details: P. falciparum in erythrocytes, SYBR Green DNA, 72 h; series mostly up to 28.7 µM
How it was run: as §1

DIV17 = experiment: as above; details: P. falciparum in erythrocytes, SYBR Green DNA, 72 h; series mostly up to 28.7 µM
How it was run: as §1

ICS = experiment: as above; details: P. falciparum in erythrocytes, SYBR Green DNA, 72 h; series mostly up to 28.7 µM
How it was run: as §1

PAD = experiment: as above; details: P. falciparum in erythrocytes, SYBR Green DNA, 72 h; series mostly up to 28.7 µM
How it was run: as §1

PC26 = experiment: as above; details: P. falciparum in erythrocytes, SYBR Green DNA, 72 h; series mostly up to 28.7 µM
How it was run: as §1

SC27B = experiment: as above; details: P. falciparum in erythrocytes, SYBR Green DNA, 72 h; series mostly up to 28.7 µM
How it was run: as §1

TAB113 = experiment: as above; details: P. falciparum in erythrocytes, SYBR Green DNA, 72 h; series mostly up to 28.7 µM
How it was run: as §1

TAB165 = experiment: as above; details: P. falciparum in erythrocytes, SYBR Green DNA, 72 h; series mostly up to 28.7 µM
How it was run: as §1

W2 = experiment: as above; details: P. falciparum in erythrocytes, SYBR Green DNA, 72 h; series mostly up to 12.8 µM
How it was run: as §1

7G8 = experiment: as above; details: P. falciparum in erythrocytes, SYBR Green DNA, 72 h; series mostly up to 12.8 µM
How it was run: as §1

CP203 = experiment: as above; details: P. falciparum in erythrocytes, SYBR Green DNA, 72 h; series mostly up to 28.7 µM
How it was run: as §1

Measured: Potency

Chain of Cytochrome P450 2C19 (Homo sapiens) (P33261 whole entry, looked up): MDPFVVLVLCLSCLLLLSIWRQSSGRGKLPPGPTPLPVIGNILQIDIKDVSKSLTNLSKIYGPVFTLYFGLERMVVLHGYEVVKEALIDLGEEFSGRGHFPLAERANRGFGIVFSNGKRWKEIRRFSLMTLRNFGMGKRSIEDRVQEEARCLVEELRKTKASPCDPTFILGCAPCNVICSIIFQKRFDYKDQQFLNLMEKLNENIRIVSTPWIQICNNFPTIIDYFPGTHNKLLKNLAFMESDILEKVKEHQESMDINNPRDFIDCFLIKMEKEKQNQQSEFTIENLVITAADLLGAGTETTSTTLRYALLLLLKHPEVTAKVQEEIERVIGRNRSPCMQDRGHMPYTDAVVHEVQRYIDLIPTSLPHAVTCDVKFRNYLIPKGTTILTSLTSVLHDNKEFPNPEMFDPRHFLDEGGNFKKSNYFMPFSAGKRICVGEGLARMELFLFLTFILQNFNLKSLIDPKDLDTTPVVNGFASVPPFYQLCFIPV
Chain of Cytochrome P450 3A4 (Homo sapiens) (P08684 whole entry, looked up): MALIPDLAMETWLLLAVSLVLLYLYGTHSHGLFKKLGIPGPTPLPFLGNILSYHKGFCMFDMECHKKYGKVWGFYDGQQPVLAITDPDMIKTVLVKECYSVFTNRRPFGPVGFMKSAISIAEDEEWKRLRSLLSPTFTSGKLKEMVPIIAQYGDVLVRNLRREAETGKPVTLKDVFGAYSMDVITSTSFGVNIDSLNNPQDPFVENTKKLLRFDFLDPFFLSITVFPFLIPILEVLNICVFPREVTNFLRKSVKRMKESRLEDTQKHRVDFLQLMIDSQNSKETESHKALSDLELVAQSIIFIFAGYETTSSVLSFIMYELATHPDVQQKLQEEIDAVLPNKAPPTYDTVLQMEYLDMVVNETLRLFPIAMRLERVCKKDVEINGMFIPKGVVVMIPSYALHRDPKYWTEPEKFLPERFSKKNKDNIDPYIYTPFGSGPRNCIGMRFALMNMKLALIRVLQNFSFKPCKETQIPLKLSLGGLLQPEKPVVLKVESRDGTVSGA

O=C(O)COc1ccc(Cl)cc1Cl
inactive: [1]

N#Cc1ccc(CN2CCC3(CC2)CCN(C(=O)Oc2ccccc2)CC3)cc1
inactive: [2] > 20 µM | [1]

c1cc(CN2CC3(CCNCC3)C2)ccn1
inactive: [2] > 20 µM

CC(C)CN1CCC2(CC1)CCN(C(=O)Oc1ccccc1)CC2
inactive: [2] > 20 µM

CNC(=O)O/N=C/C(C)(C)SC
inactive: [1]

O=C(c1ccncc1)N1CCC2(CC1)CN(Cc1ccccc1)C2
inactive: [2] > 20 µM

Cc1nc2cnc(N3CCNCC3)nc2n(C)c1=O
inactive: [2] > 20 µM | [3]

c1ccc(N=Nc2ccccc2)cc1
inactive: [1]

CC(C)NC(=O)N1CCC2(CCNCC2)CC1
inactive: [2] > 20 µM

c1ccc(CN2CCCC3(CCNCC3)C2)cc1
inactive: [2] > 20 µM

c1ccc(N2CC3(CCNCC3)C2)cc1
inactive: [2] > 20 µM

O=C(Nc1ccccc1)N1CC[C@@]2(CCCN(C(=O)Oc3ccccc3)C2)C1
inactive: [2] > 20 µM

O=C(Oc1ccccc1)N1CCC2(CCCN(C(c3ccccc3)c3ccccc3)C2)CC1
inactive: [2] > 20 µM

CCNC[C@H](O)c1cccc(O)c1
not listed: [1] | [2] | [3] | 7G8 | CP203
inactive: all other assays above

O=C(Oc1ccccc1)N1CCC2(CCN(Cc3ccccc3)CC2)CC1
inactive: [2] > 20 µM

COC(=O)N1CCC2(CCCN(C)C2)CC1
inactive: [2] > 20 µM

CN1CCCC2(CCN(C(=O)Oc3ccccc3)CC2)C1
inactive: [2] > 20 µM

ClC1=C(Cl)C2(Cl)C3C4C=CC(C4)C3C1(Cl)C2(Cl)Cl (stereo not given)
active: [1] 3.16 µM

CC1=C2[C@@H]3OC(=O)[C@@H](C)[C@@H]3CC[C@]2(C)C=CC1=O
inactive: 7G8 | CP203 | CP215 | CP260 | CP335 | DIV14 | DIV17 | ICS | PC26 | W2

COc1ccc2c(c1OC)C(=O)O[C@H]2[C@H]1c2cc3c(cc2CCN1C)OCO3
active: [3] 1.26 µM and 79.4 nM

CC[C@@H]1[C@@H]2C[C@H]3[C@H]4N(C)c5ccccc5[C@@]45C[C@@H]([C@@H]2[C@@H]5O)N3[C@H]1O
inactive: CP203 | CP247 | CP260 | CP265 | CP335 | PC26 | SC27B | TAB113 | TAB165

CC[C@@]1(c2ccc(N)cc2)CCC(=O)NC1=O
not listed: [1] | [2] | [3] | W2
inactive: all other assays above

N#Cc1ccc(CN2CC[C@@]3(CCCN(C(=O)Oc4ccccc4)C3)C2)cc1
active: [1] 7.94 µM

C[C@H]1CN(C2CCC(C#N)(c3ccc(F)cc3)CC2)CC[C@@]1(C(=O)O)c1ccccc1 (stereo not given in full)
not listed: [1] | [2] | [3]
inactive: all other assays above

CC(C)NC(=O)N1CC[C@@]2(CCCNC2)C1
inactive: [1] | [3]

CNC[C@H](O)c1ccc(O)cc1
not listed: [1] | [2]
inactive: all other assays above

CC(=O)O[C@H]1CC[C@@]2(C)C(=CC[C@@H]3[C@H]2CC[C@]2(C)C(=O)CC[C@H]32)C1
not listed: [2] | [3]
inactive: all other assays above

C[N+]1(C)[C@@H]2CC[C@H]1CC(OC(=O)[C@@H](CO)c1ccccc1)C2 (stereo not given in full)
not listed: [1] | [2] | [3]
inactive: all other assays above

C[C@H](NC(C)(C)C)C(=O)c1cccc(Cl)c1
inactive: AS120 | CP203 | CP215 | CP260 | DIV14 | PAD | PC26 | SC27B | TAB113 | TAB165

C[C@]12CC[C@H](O)C[C@@H]1CC[C@H]1[C@H]2CC[C@]2(C)C(=O)CC[C@@H]12
inactive: [1]

CN(C)C(=O)Oc1cc(OC(=O)N(C)C)cc([C@@H](O)CNC(C)(C)C)c1
not listed: [1] | [2]
inactive: all other assays above

c1ccc(CN2CCC3(CCNCC3)CC2)cc1
active: [3] 5.01 µM

CN1CCc2cc3c(cc2[C@@H]1[C@@H]1OC(=O)c2c1ccc1c2OCO1)OCO3
active: [1] 0.794 µM | [3] 398 nM and 50.1 nM

C[C@@]12CC[C@H]3[C@@H](CC[C@@H]4C[C@H]5S[C@H]5C[C@]43C)[C@H]1CC[C@H]2O
active: [3] 0.0631 µM
not listed: [1] | [2] | ICS | W2 | 7G8
inactive: all other assays above
